Screen size: about 310,000 compounds; about 14,000 (4.5%) showed an effect of 50% or more. Effects have a minus sign here. What follows is part of a selection rich in strong results, with near analogues and random picks from the rest.

The source of these data is paper PMC4336329 (PLoS ONE, 2015).
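Further: peak tail current of the secondary pulse compared with the same well before compound.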

Sequence of human ether-à-go-go-related gene (hERG) potassium channel (Q12809 whole entry, looked up): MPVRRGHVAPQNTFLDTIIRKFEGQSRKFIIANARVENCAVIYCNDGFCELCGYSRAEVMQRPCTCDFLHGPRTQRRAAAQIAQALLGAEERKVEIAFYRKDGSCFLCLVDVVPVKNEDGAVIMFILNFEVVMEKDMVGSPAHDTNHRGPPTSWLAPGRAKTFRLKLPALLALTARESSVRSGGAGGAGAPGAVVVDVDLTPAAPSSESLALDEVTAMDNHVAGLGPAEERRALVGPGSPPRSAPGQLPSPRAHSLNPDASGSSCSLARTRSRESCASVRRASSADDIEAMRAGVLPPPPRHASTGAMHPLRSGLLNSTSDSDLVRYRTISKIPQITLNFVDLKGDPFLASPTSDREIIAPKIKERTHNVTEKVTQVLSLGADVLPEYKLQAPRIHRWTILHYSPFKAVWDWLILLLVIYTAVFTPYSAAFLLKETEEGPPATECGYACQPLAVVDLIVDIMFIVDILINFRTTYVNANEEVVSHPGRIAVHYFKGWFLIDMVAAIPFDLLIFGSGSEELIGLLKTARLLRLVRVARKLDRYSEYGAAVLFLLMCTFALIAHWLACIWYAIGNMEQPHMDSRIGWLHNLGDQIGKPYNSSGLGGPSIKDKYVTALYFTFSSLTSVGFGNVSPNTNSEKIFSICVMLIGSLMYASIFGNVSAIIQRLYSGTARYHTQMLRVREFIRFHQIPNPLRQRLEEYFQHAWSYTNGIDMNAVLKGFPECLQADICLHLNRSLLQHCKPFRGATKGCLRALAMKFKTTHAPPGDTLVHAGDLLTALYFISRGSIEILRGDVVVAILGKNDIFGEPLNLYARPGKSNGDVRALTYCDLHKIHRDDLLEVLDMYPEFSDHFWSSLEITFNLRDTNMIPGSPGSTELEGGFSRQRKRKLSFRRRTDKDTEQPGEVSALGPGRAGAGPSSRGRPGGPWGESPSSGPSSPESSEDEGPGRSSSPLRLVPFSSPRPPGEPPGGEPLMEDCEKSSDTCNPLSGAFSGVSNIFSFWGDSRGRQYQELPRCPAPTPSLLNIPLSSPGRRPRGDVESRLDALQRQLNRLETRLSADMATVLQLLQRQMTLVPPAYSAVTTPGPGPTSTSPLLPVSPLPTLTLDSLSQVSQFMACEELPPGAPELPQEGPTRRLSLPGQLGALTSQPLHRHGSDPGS

The assay concerns the target human ether-à-go-go-related gene (hERG) potassium channel (human, UniProt Q12809). Kind of assay: primary screen, population patch clamp on CHO cells stably expressing hERG; higher = less effect of the substance.
With `CC1CCCC(C)N1C(=O)CSc1nc2c(c(=O)n(C)c(=O)n2C)n1C` (centres unmarked), the “hERG current change (%, negative = inhibition) at 10uM” value was 5.34%. In the case of `Cc1cc(Br)ccc1OCCOCCN1CCCC1.O=C(O)C(=O)O` it was -60.7%; in that of `CC(C)CCN(Cc1ccco1)S(=O)(=O)c1csc(C(N)=O)c1`, -14.9%. In the case of `CC(C)N1CCC(=NNC(=O)c2cccs2)CC1` it was 25.6%. Regarding `CCn1ccnc1CNCc1cn(-c2cc(C)ccc2C)nc1-c1ccccc1`, the “hERG current change (%, negative = inhibition) at 10uM” value is listed as -69.3%. On to `Cc1c(C(=O)NNC(=O)c2ccncc2)oc2ccccc12`, for which the “hERG current change (%, negative = inhibition) at 10uM” value is given as -5.92%.

Turning to `Cc1cc(C)c2c(CN3CCN(CCO)CC3)cc(=O)oc2c1`, the “hERG current change (%, negative = inhibition) at 10uM” value is reported as -50.4%.

For the molecule `CN(C)CCCNc1ncnc2oc(-c3ccccc3)c(-c3ccccc3)c12`, the “hERG current change (%, negative = inhibition) at 10uM” value was -69.5%. In the case of `O=C(O)C(=O)O.c1ccc(COc2ccc(OCCN3CCCCC3)cc2)cc1` it was -70.2%; in that of `C/C(=N\NC(=O)C1CCCC1)c1ccc(Cl)c(Cl)c1`, 13.7%. Under `CC1=C(C(=O)N2CCOCC2)C(c2c(C)cc(C)cc2C)NC(=S)N1` (centres unmarked) stands 10.5%; under `Cc1ccc(C)c(NC(=O)CSc2nnc3n2CCCCC3)c1`, 11%; under `CCCOc1cccc(C2C(C(=O)c3ccc(C)o3)=C(O)C(=O)N2c2nc(C)c(C(C)=O)s2)c1` (centres unmarked), 9.66%. Under `Cc1cccc(N2CCC(N3CCN(C4CCCCC4)C(CCO)C3)CC2)c1C` (centres unmarked) stands -42.7%; under `CC1CCc2sc(C(=O)NCCCn3ccnc3)cc2C1` (centres unmarked), -1.07%; under `COc1ccccc1N1CCN(S(=O)(=O)c2ccc3c(c2)oc(=O)n3C)CC1`, 26%.

For the molecule `C=CCSc1nc(N)cc(=O)[nH]1`, the “hERG current change (%, negative = inhibition) at 10uM” value is recorded as 0.914%. Under `COc1ccc(S(=O)(=O)N2CCOC23CCN(C(=O)c2ccc(Cl)cc2Cl)CC3)cc1` stands -68.9%; under `CSc1ccc(CNC(=O)C2CCC(=O)N(Cc3cccc(F)c3)C2)cc1` (centres unmarked), -62.4%. Under `COc1cc(CN(C)Cc2cc(=O)oc3cc(C)c(Cl)cc23)ccc1OC(F)F` stands 12%; under `CCOC(=O)/C(=C/C=C1\Sc2ccccc2N1CC)C(C)=O`, 4.94%. Under `Cc1nnc(SCC(=O)Nc2cc(S(C)(=O)=O)ccc2Cl)n1Cc1ccccc1` stands 6.22%. Regarding `CCN(CC)Cc1c(O)ccc2c([N+](=O)[O-])c(C)n(-c3ccc(OC)cc3)c12`, the “hERG current change (%, negative = inhibition) at 10uM” value was -24.9%. In the case of `COC(C(=O)Nc1ccnn1C1CCN(Cc2ccc(C)o2)CC1)c1ccccc1` (centres unmarked), the “hERG current change (%, negative = inhibition) at 10uM” value is -2.65%. On to `O=C(CSc1nccc(=O)[nH]1)Nc1cccc(S(=O)(=O)N2CCOCC2)c1`, for which the “hERG current change (%, negative = inhibition) at 10uM” value is recorded as 4.22%. For the molecule `CCNC(=S)Nc1ccc(Cc2ccncc2)cc1`, the “hERG current change (%, negative = inhibition) at 10uM” value is recorded as -4.01%.
